About 79,000 compounds went through this panel and 15% of them were active in at least one assay; those are over-represented in the sample as a whole. The source made the active and inactive calls. Rule as the data show it: active = growth inhibition above about 70%; inactive = the rest.
How the values were obtained:
[1] = NCI Yeast Anticancer Drug Screen. Data for the rad50 strain (AID 155);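 also: 0% = growth of vehicle-only cultures of the same strain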; details: S. cerevisiae rad50 strain growth inhibition, hits give high values
How it was run: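 Relative growth inhibition (compound vs vehicle) was measured in yeast with a defined repair-gene alteration.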

[2] = NCI Yeast Anticancer Drug Screen. Data for the mec2-1 strain (AID 157); details: S. cerevisiae mec2-1 strain, hits give high values
How it was run: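 mec2-1 yeast strain, carrying an alteration in DNA damage repair or cell cycle control, was exposed to compounds; growth inhibition was measured relative to vehicle-treated controls.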

[3] = NCI Yeast Anticancer Drug Screen. Data for the sgs1 mgt1 strain (AID 161);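 also: 0% = growth of cultures given vehicle only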; details: S. cerevisiae sgs1 mgt1 strain, hits give high values
How it was run: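 Yeast cells carrying a defined DNA-repair defect were exposed to test compounds. Growth inhibition was measured relative to vehicle-treated controls.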

[4] = NCI Yeast Anticancer Drug Screen. Data for the cln2 rad14 strain (AID 165);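 also: 0% = growth equal to vehicle treated cultures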; details: S. cerevisiae cln2 rad14 strain, hits give high values
How it was run: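 Yeast carrying cln2 and rad14 alterations (cell cycle control and DNA damage repair) were exposed to compounds. Growth inhibition was measured against vehicle-treated controls.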

[5] = NCI Yeast Anticancer Drug Screen. Data for the bub3 strain (AID 167); details: S. cerevisiae bub3 mutant strain, hits give high values
How it was run: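 Screening used yeast with an engineered genetic alteration affecting cell cycle control. Compound-exposed cultures were compared with vehicle cultures, and reduced growth was taken as inhibition.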

[6] = NCI Yeast Anticancer Drug Screen. Data for the mlh1 rad18 strain (AID 175); details: S. cerevisiae mlh1 rad18 strain growth inhibition, hits give high values
How it was run: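 Growth inhibition of the yeast strain was measured after compound exposure and expressed relative to vehicle-treated controls. The strain carries defined defects in DNA damage repair.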

[7] = at 5.0 µM (retest, dose inferred, filed as 0.5)
[8] = at 50.0 µM (retest, dose inferred, filed as 5.0)

Measured: growth inhibition

c1ccc(-c2cnc3nc4ccccc4nc3n2)cc1
active: [1]; [8] 89% | [1]; at 50.0 µM 94.9% | [2]; [8] 76% | [3]; [8] 73% | [3]; at 50.0 µM 95.8% | [5]; [8] 77% | [5]; at 50.0 µM 92% | [6]; [8] 93% | [6]; at 50.0 µM 89.5%
inactive: [1]; [7] -7% | [2]; [7] 4% | [2]; at 50.0 µM 50.6% | [3]; [7] 12% | [4]; [7] -11% | [4]; [8] 3% | [4]; at 50.0 µM 36.5% | [5]; [7] 16% | [6]; [7] 7%

COc1ccc2c(C)cc(N/N=C/c3ccc(OC)c4ccccc34)nc2c1
inactive: [1]; [7] 27% | [2]; [7] 51% | [2]; at 50.0 µM 36.8% | [3]; [7] 66% | [4]; [7] 0% | [4]; at 50.0 µM 35.5% | [5]; [7] 9% | [5]; at 50.0 µM 52% | [6]; [7] 42% | [6]; at 50.0 µM 39.9%
active: [1]; [8] 98% | [1]; at 50.0 µM 89.7% | [2]; [8] 99% | [3]; [8] 99% | [3]; at 50.0 µM 91% | [4]; [8] 99% | [5]; [8] 99% | [6]; [8] 98%

FC(F)(F)c1nc(S)cc(=S)[nH]1
inactive: [1]; [7] 1% | [1]; [8] 13% | [1]; at 50.0 µM -21.2% | [2]; [7] 4% | [2]; [8] 17% | [2]; at 50.0 µM 24.9% | [3]; [7] 7% | [3]; [8] 26% | [3]; at 50.0 µM -5.45% | [4]; [7] -2% | [4]; [8] 22% | [4]; at 50.0 µM 54% | [5]; [7] -2% | [5]; [8] 31% | [5]; at 50.0 µM 58.3% | [6]; [7] -4% | [6]; [8] 10% | [6]; at 50.0 µM -30%

OC[P+](CO)(CO)C12CC3CC(CC(C3)C1)C2
active: [2]; at 50.0 µM 71.1% | [5]; at 50.0 µM 78% | [6]; at 50.0 µM 89%
inactive: [1]; [7] 12% | [1]; [8] 13% | [1]; at 50.0 µM 48.5% | [2]; [7] 8% | [2]; [8] 11% | [3]; [7] 35% | [3]; [8] 49% | [3]; at 50.0 µM 69.8% | [4]; [7] 18% | [4]; [8] 30% | [4]; at 50.0 µM 67.8% | [5]; [7] 5% | [5]; [8] 40% | [6]; [7] 11% | [6]; [8] 25%

Cc1ccc(N=NC(C(=O)c2ccccc2)C(=O)c2ccccc2)cc1
inactive: [1]; [7] 7% | [2]; [7] -3% | [3]; [7] 14% | [4]; [7] 7% | [5]; [7] -3% | [6]; [7] -2%
active: [1]; [8] 94% | [1]; at 50.0 µM 93% | [2]; [8] 97% | [2]; at 50.0 µM 93.3% | [3]; [8] 92% | [3]; at 50.0 µM 91.3% | [4]; [8] 94% | [4]; at 50.0 µM 87.9% | [5]; [8] 95% | [5]; at 50.0 µM 93.1% | [6]; [8] 95% | [6]; at 50.0 µM 92.5%

O=[N+]([O-])c1ccc(N=Nc2ccc(O)cc2O)cc1
inactive: [1]; [7] 48% | [2]; [7] 24% | [3]; [7] 36% | [4]; [7] -1% | [5]; [7] 45% | [6]; [7] 28%
active: [1]; [8] 97% | [1]; at 50.0 µM 98.5% | [2]; [8] 98% | [2]; at 50.0 µM 98.9% | [3]; [8] 98% | [3]; at 50.0 µM 98.3% | [4]; [8] 97% | [4]; at 50.0 µM 90.4% | [5]; [8] 97% | [5]; at 50.0 µM 98.9% | [6]; [8] 97% | [6]; at 50.0 µM 97.7%

CC(C)c1ccc(/C=C2\CSCC3=C2NC(=S)NC3c2ccc(C(C)C)cc2)cc1 (configuration not stated)
inactive: [1]; [7] -6% | [2]; [7] -17% | [3]; [7] -13% | [4]; [7] -3% | [5]; [7] -13% | [6]; [7] -4%
active: [1]; [8] 83% | [1]; at 50.0 µM 98.3% | [2]; [8] 92% | [2]; at 50.0 µM 98.7% | [3]; [8] 87% | [3]; at 50.0 µM 98.9% | [4]; [8] 83% | [4]; at 50.0 µM 98.6% | [5]; [8] 95% | [5]; at 50.0 µM 98.7% | [6]; [8] 94% | [6]; at 50.0 µM 98.4%

CC1=NC(=Cc2ccc(Cl)cc2)C(=O)N1n1c(-c2ccccc2)nc2ccccc2c1=O
active: [2]; [8] 83% | [2]; at 50.0 µM 70.2% | [3]; [8] 71% | [3]; at 50.0 µM 86% | [4]; [8] 83% | [4]; at 50.0 µM 80% | [5]; [8] 87% | [5]; at 50.0 µM 82% | [6]; at 50.0 µM 81.5%
inactive: [1]; [7] -8% | [1]; [8] 59% | [1]; at 50.0 µM 67.3% | [2]; [7] -10% | [3]; [7] -7% | [4]; [7] -24% | [5]; [7] -6% | [6]; [7] 5% | [6]; [8] 59%

CCOc1ccccc1-c1nc2c(s1)C(=O)c1ccccc1C2=O
active: [1]; [7] 87% | [1]; [8] 98% | [1]; at 50.0 µM 90% | [2]; [7] 100% | [2]; [8] 99% | [2]; at 50.0 µM 91.4% | [3]; [7] 85% | [3]; [8] 98% | [3]; at 50.0 µM 92% | [4]; [8] 98% | [4]; at 50.0 µM 89.9% | [5]; [7] 98% | [5]; [8] 98% | [5]; at 50.0 µM 92.3% | [6]; [7] 94% | [6]; [8] 98% | [6]; at 50.0 µM 91.8%
inactive: [4]; [7] 52%

Reference: PubChem BioAssay (NCI)
